# Reference: the supplement of paper PMC9446081
# ± gives the standard deviation of the averaged measurements.
# Key:
# Assay in all cases: relative enzymatic activity vs untreated control (fraction); higher = less inhibition
# Settings in all cases: 100 µM; incubation time: 2 h at 37 C
# DNA gyrase = tested on: DNA gyrase
# Description: (§1)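 In vitro enzymatic inhibition assays (ProFoldin kits) for 12 purified essential E. coli enzymes or complexes, each treated with 218 active antibacterial compounds at 100 µM for 2 h at 37°C. Read-outs were fluorescence or absorbance (phosphate detection, dye binding), converted to activity via standard curves and expressed relative to untreated DMSO controls.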
# DNA helicase = DNA helicase (UniProt P0ACB1)
# Sequence of DNA helicase (P0ACB1 whole entry): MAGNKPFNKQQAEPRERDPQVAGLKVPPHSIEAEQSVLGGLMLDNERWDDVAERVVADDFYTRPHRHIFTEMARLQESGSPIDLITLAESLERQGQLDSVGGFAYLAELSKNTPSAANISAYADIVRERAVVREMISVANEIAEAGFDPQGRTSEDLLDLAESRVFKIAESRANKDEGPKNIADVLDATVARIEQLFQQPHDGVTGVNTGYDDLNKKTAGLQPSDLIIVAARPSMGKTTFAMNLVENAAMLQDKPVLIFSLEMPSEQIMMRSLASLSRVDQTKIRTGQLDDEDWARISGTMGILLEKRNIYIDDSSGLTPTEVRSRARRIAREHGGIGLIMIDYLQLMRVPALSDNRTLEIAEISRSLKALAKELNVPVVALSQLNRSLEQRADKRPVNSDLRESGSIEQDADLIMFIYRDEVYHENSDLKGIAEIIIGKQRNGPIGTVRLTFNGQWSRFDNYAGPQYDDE
# Description: as §1
# DNA ligase = DNA ligase (UniProt B1XA82)
# Sequence of DNA ligase (B1XA82 whole entry): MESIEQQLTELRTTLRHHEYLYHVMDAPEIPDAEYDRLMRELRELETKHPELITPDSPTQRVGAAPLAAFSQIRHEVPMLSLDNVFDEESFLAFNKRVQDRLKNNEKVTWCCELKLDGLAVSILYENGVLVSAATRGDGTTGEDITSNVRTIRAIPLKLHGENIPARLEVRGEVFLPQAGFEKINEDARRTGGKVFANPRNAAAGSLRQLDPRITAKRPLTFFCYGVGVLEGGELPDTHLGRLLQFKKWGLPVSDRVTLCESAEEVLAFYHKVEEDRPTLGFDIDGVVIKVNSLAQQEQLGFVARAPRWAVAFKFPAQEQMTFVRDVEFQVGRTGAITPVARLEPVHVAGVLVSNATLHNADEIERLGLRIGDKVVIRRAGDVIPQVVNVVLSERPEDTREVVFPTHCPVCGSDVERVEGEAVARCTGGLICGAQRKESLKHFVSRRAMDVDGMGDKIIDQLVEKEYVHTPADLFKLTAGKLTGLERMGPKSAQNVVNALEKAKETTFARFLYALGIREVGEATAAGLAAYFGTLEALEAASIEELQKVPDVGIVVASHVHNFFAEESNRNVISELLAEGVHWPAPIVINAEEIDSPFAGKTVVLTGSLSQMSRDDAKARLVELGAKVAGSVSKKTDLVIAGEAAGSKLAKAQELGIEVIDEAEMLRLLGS
# Description: as §1
# DNA polymerase = DNA polymerase (UniProt P10443)
# Sequence of DNA polymerase (P10443 whole entry): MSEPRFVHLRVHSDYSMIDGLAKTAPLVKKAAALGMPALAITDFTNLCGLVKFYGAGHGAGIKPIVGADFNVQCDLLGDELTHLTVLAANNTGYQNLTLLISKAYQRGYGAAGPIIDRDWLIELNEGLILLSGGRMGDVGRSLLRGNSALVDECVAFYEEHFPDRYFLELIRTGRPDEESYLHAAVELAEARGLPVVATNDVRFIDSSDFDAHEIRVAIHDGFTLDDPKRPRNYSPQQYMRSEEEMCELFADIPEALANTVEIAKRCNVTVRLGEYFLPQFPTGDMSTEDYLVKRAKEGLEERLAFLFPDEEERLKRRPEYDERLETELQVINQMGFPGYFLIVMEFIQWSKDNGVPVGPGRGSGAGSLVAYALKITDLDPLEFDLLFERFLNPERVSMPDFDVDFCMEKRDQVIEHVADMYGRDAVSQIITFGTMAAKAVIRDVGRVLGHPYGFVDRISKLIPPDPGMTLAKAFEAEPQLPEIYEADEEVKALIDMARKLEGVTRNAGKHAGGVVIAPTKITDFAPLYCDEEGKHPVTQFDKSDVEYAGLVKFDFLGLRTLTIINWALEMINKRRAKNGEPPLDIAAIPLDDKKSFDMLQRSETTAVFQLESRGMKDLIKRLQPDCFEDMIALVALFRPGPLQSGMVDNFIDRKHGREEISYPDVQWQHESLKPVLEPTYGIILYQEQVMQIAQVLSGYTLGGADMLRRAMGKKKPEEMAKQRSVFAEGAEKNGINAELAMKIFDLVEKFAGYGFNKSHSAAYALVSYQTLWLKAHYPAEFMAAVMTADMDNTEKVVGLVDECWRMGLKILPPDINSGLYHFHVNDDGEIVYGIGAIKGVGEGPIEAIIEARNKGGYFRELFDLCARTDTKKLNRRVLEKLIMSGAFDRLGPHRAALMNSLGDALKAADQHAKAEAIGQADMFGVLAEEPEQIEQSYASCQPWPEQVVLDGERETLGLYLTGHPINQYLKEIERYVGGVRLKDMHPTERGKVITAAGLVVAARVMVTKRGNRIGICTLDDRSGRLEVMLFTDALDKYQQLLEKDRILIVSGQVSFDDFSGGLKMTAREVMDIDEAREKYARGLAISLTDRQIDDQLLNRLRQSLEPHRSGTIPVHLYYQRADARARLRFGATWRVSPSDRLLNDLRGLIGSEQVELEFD
# Description: as §1
# DNA primase = DNA primase (UniProt P0ABS7)
# Sequence of DNA primase (P0ABS7 whole entry): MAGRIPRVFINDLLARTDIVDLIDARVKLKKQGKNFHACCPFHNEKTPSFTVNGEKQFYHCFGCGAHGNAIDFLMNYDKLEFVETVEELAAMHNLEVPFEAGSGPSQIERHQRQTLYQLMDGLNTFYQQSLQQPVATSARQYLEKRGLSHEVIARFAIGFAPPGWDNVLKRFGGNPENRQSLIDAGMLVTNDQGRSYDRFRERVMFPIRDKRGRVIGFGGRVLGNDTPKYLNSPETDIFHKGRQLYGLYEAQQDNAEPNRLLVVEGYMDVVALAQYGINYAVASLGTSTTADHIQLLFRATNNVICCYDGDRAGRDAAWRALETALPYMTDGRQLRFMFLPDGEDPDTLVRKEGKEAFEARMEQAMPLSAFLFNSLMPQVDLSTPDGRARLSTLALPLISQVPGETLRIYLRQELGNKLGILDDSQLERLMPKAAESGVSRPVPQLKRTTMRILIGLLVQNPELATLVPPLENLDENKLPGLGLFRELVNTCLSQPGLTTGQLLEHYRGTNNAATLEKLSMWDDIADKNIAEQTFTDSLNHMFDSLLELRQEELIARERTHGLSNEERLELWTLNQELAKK
# Description: as §1
# GlmU = GlmU (UniProt A7ZTU1)
# Sequence of GlmU (A7ZTU1 whole entry, looked up): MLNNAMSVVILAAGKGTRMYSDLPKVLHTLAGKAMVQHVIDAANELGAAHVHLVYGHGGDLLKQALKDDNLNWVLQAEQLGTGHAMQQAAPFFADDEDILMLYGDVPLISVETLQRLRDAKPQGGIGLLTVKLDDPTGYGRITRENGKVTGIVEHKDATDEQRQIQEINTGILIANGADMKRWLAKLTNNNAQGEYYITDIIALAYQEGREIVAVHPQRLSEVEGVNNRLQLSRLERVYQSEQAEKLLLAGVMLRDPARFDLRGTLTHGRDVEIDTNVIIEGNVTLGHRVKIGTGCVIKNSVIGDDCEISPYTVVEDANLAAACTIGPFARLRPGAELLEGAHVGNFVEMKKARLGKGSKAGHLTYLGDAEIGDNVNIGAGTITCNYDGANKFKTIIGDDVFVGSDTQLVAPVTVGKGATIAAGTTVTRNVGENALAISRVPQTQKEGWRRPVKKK
# Description: as §1
# Guanlyate kinase = Guanlyate kinase (UniProt Q0TBG1)
# Sequence of Guanlyate kinase (Q0TBG1 whole entry): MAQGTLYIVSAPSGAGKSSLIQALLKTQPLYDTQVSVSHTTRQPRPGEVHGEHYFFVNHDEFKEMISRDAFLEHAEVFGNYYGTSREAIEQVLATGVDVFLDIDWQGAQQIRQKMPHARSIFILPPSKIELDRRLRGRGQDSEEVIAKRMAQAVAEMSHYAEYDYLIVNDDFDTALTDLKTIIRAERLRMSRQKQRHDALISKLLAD
# Description: as §1
# MurA = MurA (UniProt Q3YX52)
# Sequence of MurA (Q3YX52 whole entry): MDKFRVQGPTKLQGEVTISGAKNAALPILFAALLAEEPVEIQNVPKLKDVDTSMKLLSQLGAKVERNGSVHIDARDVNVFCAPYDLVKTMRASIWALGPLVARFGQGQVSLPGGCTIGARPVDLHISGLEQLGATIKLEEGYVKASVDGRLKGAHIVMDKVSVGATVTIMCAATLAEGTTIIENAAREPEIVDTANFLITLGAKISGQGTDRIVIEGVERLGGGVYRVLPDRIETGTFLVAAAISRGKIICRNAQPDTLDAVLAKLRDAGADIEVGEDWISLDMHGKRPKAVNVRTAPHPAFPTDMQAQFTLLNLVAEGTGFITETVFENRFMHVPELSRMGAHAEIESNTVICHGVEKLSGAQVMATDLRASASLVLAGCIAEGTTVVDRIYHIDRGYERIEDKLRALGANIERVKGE
# Description: as §1
# MurD = target: T1, MurD (UniProt P14900)
# T1 sequence (whole entry): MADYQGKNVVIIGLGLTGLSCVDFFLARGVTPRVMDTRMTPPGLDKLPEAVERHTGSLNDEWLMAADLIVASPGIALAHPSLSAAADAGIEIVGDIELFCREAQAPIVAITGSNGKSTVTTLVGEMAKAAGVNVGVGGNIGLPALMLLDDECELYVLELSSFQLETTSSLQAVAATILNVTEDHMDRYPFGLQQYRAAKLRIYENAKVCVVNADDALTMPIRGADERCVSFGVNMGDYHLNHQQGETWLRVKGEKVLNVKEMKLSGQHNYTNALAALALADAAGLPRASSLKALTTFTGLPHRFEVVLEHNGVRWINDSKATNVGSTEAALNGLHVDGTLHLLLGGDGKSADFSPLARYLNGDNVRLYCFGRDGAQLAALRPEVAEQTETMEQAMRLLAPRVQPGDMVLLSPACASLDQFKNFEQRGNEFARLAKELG
# Description: as §1
# MurF = target: T2, MurF (UniProt P11880)
# T2 sequence (whole entry): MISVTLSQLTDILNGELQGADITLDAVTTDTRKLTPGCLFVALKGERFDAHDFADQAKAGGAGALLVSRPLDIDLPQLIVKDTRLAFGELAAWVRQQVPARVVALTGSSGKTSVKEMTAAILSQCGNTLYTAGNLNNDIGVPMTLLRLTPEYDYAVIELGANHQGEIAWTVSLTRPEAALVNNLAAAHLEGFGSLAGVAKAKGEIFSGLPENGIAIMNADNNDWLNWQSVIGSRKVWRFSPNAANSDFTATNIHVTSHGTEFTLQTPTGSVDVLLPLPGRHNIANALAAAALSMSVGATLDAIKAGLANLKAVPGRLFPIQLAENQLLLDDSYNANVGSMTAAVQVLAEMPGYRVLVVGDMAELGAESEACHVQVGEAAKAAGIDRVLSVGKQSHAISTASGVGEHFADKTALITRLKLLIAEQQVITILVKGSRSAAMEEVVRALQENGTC
# Description: as §1
# RNA polymerase = tested on: RNA polymerase
# Description: as §1
structure (smiles),measurement,setting,value
N[C@H]1CCN(c2nc3c(cc2F)c(=O)c(C(=O)O)cn3-c2ccc(F)cc2F)C1,relative enzymatic activity,DNA gyrase,0.206 ± 0.29
same,relative enzymatic activity,DNA helicase,0.461 ± 0.041
same,relative enzymatic activity,DNA ligase,0.91 ± 0.23
same,relative enzymatic activity,DNA polymerase,1.17 ± 0.24
same,relative enzymatic activity,DNA primase,0.774 ± 0.035
same,relative enzymatic activity,GlmU,0.955 ± 0.026
same,relative enzymatic activity,Guanlyate kinase,0.852 ± 0.12
same,relative enzymatic activity,MurA,0.521 ± 0.22
same,relative enzymatic activity,MurD,0.586 ± 0.39
same,relative enzymatic activity,MurF,0.924 ± 0.25
same,relative enzymatic activity,RNA polymerase,0.929 ± 0.12
CNC1C(O)C(NC)C2OC3(O)C(=O)CC(C)OC3OC2C1O.Cl.Cl (centres undefined),relative enzymatic activity,DNA gyrase,0.963 ± 0.22
same,relative enzymatic activity,DNA helicase,0.484 ± 0.0079
same,relative enzymatic activity,DNA ligase,1.07 ± 0.22
same,relative enzymatic activity,DNA polymerase,1.35 ± 0.45
same,relative enzymatic activity,DNA primase,0.693 ± 0.19
same,relative enzymatic activity,GlmU,1.02 ± 0.015
same,relative enzymatic activity,Guanlyate kinase,0.421 ± 0.021
same,relative enzymatic activity,MurA,0.4888 ± 0.0032
same,relative enzymatic activity,MurD,0.533 ± 0.35
same,relative enzymatic activity,MurF,0.898 ± 0.16
same,relative enzymatic activity,RNA polymerase,0.871 ± 0.064
O=C1CN(N=Cc2ccc([N+](=O)[O-])o2)C(=O)N1,relative enzymatic activity,DNA gyrase,1.07 ± 0.045
same,relative enzymatic activity,DNA helicase,0.467 ± 0.062
same,relative enzymatic activity,DNA ligase,1.42 ± 0.59
same,relative enzymatic activity,DNA polymerase,1.32 ± 0.47
same,relative enzymatic activity,DNA primase,0.655 ± 0.11
same,relative enzymatic activity,GlmU,0.964 ± 0.044
same,relative enzymatic activity,Guanlyate kinase,0.855 ± 0.027
same,relative enzymatic activity,MurA,0.649 ± 0.061
same,relative enzymatic activity,MurD,0.593 ± 0.41
same,relative enzymatic activity,MurF,0.96 ± 0.23
same,relative enzymatic activity,RNA polymerase,0.815 ± 0.028
CCC(C)CCCCC(=O)NC(CCN)C(=O)NC(C(=O)NC(CCN)C(=O)NC1CCNC(=O)C(C(C)O)NC(=O)C(CCN)NC(=O)C(CCN)NC(=O)C(CC(C)C)NC(=O)C(Cc2ccccc2)NC(=O)C(CCN)NC1=O)C(C)O.O=S(=O)(O)O (centres undefined),relative enzymatic activity,DNA gyrase,1.09 ± 0.019
same,relative enzymatic activity,DNA helicase,0.653 ± 0.23
same,relative enzymatic activity,DNA ligase,0.982 ± 0.031
same,relative enzymatic activity,DNA polymerase,1.36 ± 0.48
same,relative enzymatic activity,DNA primase,0.688 ± 0.15
same,relative enzymatic activity,GlmU,1.037 ± 0.0054
same,relative enzymatic activity,Guanlyate kinase,0.9729 ± 0.0096
same,relative enzymatic activity,MurA,0.649 ± 0.024
same,relative enzymatic activity,MurD,0.639 ± 0.43
same,relative enzymatic activity,MurF,0.894 ± 0.25
same,relative enzymatic activity,RNA polymerase,0.892 ± 0.046
N[C@@H]1CC[C@@H](c2ccc(Cl)c(Cl)c2)c2ccccc21,relative enzymatic activity,DNA gyrase,0.381 ± 0.18
same,relative enzymatic activity,DNA helicase,0.0688 ± 0.0028
same,relative enzymatic activity,DNA ligase,0.842 ± 0.083
same,relative enzymatic activity,DNA polymerase,0.507 ± 0.72
same,relative enzymatic activity,DNA primase,0.749 ± 0.027
same,relative enzymatic activity,GlmU,0.646 ± 0.059
same,relative enzymatic activity,Guanlyate kinase,0.924 ± 0.13
same,relative enzymatic activity,MurA,0.622 ± 0.57
same,relative enzymatic activity,MurD,0.378 ± 0.23
same,relative enzymatic activity,MurF,1.02 ± 0.22
same,relative enzymatic activity,RNA polymerase,0.905 ± 0.019
CC1(C)S[C@@H]2[C@H](NC(=O)[C@H](N)c3ccccc3)C(=O)N2[C@H]1C(=O)OCOC(=O)[C@@H]1N2C(=O)C[C@H]2S(=O)(=O)C1(C)C,relative enzymatic activity,DNA gyrase,0.828 ± 0.25
same,relative enzymatic activity,DNA helicase,0.472 ± 0.23
same,relative enzymatic activity,DNA ligase,0.742 ± 0.024
same,relative enzymatic activity,DNA polymerase,0.512 ± 0.72
same,relative enzymatic activity,DNA primase,0.809 ± 0.025
same,relative enzymatic activity,GlmU,0.994 ± 0.012
same,relative enzymatic activity,Guanlyate kinase,0.946 ± 0.046
same,relative enzymatic activity,MurA,0.6 ± 0.24
same,relative enzymatic activity,MurD,0.58 ± 0.38
same,relative enzymatic activity,MurF,1.11 ± 0.15
same,relative enzymatic activity,RNA polymerase,0.868 ± 0.042
O=C(O)c1cn(C2CC2)c2cc(N3CCC(O)(COc4ccc(N5C[C@H](CO)OC5=O)cc4F)CC3)c(F)cc2c1=O,relative enzymatic activity,DNA gyrase,0.0421 ± 0.059
same,relative enzymatic activity,DNA helicase,0.414 ± 0.095
same,relative enzymatic activity,DNA ligase,0.9068 ± 0.0026
same,relative enzymatic activity,DNA polymerase,1.13 ± 0.22
same,relative enzymatic activity,DNA primase,0.851 ± 0.039
same,relative enzymatic activity,GlmU,0.9967 ± 0.0077
same,relative enzymatic activity,Guanlyate kinase,0.905 ± 0.15
same,relative enzymatic activity,MurA,0.608 ± 0.25
same,relative enzymatic activity,MurD,0.583 ± 0.39
same,relative enzymatic activity,MurF,1.22 ± 0.022
same,relative enzymatic activity,RNA polymerase,0.8 ± 0.067
CC1COc2c(C3(N)CC3)c(F)cc3c(=O)c(C(=O)O)cn1c23.CS(=O)(=O)O (centres undefined),relative enzymatic activity,DNA gyrase,0.0382 ± 0.054
same,relative enzymatic activity,DNA helicase,0.57 ± 0.24
same,relative enzymatic activity,DNA ligase,0.904 ± 0.083
same,relative enzymatic activity,DNA polymerase,0.511 ± 0.72
same,relative enzymatic activity,DNA primase,0.835 ± 0.011
same,relative enzymatic activity,GlmU,0.898 ± 0.045
same,relative enzymatic activity,Guanlyate kinase,1.02 ± 0.16
same,relative enzymatic activity,MurA,0.879 ± 0.057
same,relative enzymatic activity,MurD,0.579 ± 0.4
same,relative enzymatic activity,MurF,1.07 ± 0.021
same,relative enzymatic activity,RNA polymerase,0.872 ± 0.013
CN1CCN(c2c(F)cc3c(=O)c(C(=O)O)cn4c3c2SCC4)CC1,relative enzymatic activity,DNA gyrase,0.0039 ± 0.0055
same,relative enzymatic activity,DNA helicase,0.623 ± 0.2
same,relative enzymatic activity,DNA ligase,1.02 ± 0.03
same,relative enzymatic activity,DNA polymerase,1.21 ± 0.25
same,relative enzymatic activity,DNA primase,0.807 ± 0.022
same,relative enzymatic activity,GlmU,0.952 ± 0.026
same,relative enzymatic activity,Guanlyate kinase,0.926 ± 0.19
same,relative enzymatic activity,MurA,0.7644 ± 0.0074
same,relative enzymatic activity,MurD,0.608 ± 0.44
same,relative enzymatic activity,MurF,0.899 ± 0.27
same,relative enzymatic activity,RNA polymerase,0.844 ± 0.023
